# Screens from PubChem BioAssay.
# ABHD5 PLIN5 PPI = inhibitors of human ABHD5-perilipin-5 interaction. Q00G26+Q8WTS1. Split G. princeps luciferase complementation, luminescence, 4 h. inhibition, % at 4 µM. actives 0.78% (n = 360,000);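 active = inhibition above the mean inhibition across every tested compound plus 3 SD, cut at about 22% in these data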;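 note: 0% = DMSO only wells and the 100% control is not disclosed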
# CRFR2-BP antag = antagonists of CRF-binding protein/CRF-R2 receptor complex | HEK293 CRF-R2/CRF-BP, CRF-induced calcium fluorescence | AID 588475 | inhibition, % at 11.8 µM | actives 0.59% (n = 350,000);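 active = inhibition of the ligand-induced calcium signal above about 50% at the single tested concentration, limit read from the data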
# HTR2A ag = agonists of mouse serotonin 5-HT2A receptor (HTR2A) | P35363 | CHO-K1 mHTR2A beta-arrestin complementation, luminescence; percent of 30 µM serotonin response | activation, % at 7.6 µM | actives 0.66% (n = 360,000);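 active = activation above a run cutoff, the mean activation of all tested compounds plus 3 SD, cut at about 14% in these data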;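 note: 0% = plate median of compound wells and 100% = 30 µM serotonin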
# NOD2-RIPK2 inh = NOD2-RIPK2 protein interaction inhibition. O43353. CHO BLA complementation NOD2-RIPK2, CCF4 ratio. inhibition, % at 4.98 µM. actives 0.38% (n = 360,000); in the data active = inhibition above about 21%;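 note: 0% = vehicle only and 100% = reference blocker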
# TLR4 MyD88 comp = blocks binding of human TLR4 to MyD88. inhibition, % at 8.4 µM. AID 861. O00206+Q99836. HeLa CL3-4 TLR4/MyD88 BLA complementation, FRET ratio. actives 0.18% (n = 200,000); in the data active = inhibition above about 25%;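 note: 0% = vehicle and 100% = reference inhibitor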
# Target sequence (O00206 whole entry, looked up): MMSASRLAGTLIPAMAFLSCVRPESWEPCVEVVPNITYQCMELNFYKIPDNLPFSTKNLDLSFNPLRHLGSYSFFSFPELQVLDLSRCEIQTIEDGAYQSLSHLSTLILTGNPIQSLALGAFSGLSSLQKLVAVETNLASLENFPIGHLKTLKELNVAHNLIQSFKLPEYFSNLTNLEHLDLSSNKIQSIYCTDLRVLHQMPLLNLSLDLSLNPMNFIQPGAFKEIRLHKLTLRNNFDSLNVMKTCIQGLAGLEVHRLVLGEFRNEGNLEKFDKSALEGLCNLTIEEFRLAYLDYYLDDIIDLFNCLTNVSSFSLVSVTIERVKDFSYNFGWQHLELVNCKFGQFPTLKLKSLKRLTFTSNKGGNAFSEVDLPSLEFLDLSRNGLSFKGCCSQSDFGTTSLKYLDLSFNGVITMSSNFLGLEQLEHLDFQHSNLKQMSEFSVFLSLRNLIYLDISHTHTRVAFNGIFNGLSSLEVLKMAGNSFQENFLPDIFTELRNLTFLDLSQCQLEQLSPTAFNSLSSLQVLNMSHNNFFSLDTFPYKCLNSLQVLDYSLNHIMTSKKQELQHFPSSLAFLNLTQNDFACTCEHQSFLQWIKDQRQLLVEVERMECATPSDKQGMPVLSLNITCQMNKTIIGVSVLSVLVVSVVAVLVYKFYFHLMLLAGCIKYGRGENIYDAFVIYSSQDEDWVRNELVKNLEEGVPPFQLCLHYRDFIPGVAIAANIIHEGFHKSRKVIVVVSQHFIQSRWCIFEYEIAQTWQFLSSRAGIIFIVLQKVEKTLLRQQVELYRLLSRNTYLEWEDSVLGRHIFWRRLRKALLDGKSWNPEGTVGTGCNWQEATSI
# Target sequence (Q99836 whole entry, looked up): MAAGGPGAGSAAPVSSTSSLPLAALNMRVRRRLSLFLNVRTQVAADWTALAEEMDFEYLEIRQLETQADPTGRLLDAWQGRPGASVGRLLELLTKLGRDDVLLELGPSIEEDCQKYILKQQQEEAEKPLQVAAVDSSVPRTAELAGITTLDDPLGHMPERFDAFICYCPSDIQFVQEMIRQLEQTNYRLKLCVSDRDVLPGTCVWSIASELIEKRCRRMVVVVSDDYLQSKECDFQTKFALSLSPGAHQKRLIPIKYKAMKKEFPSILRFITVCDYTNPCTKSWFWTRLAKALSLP
# TLR9-MyD88 block = inhibitors of human TLR9-MyD88 binding. actives 0.21% (n = 340,000). inhibition, % at 4.98 µM. Q9NR96+Q99836. CHO BLA complementation TLR9-MyD88, CCF4 FRET ratio;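 active = inhibition above the mean over all tested compounds plus 3 SD, cut at about 21% in these data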;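 note: 0% = DMSO only wells and 100% = clavulanate BLA inhibitor control wells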
# TLR4-MyD88 conf = confirmation of human TLR4-MyD88 binding inhibitors; shares compounds with TLR4 MyD88 comp; HeLa CL3-4 BLA complementation, CCF4 FRET ratio; inhibition, % at 8.4 µM; actives 50% (n = 350); AID 941;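 active = mean inhibition across three repeat runs above about 25% carried over from the earlier screen, limit read from the data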;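 note: plate controls were DMSO only for no effect and clavulanic acid blocking BLA at full dose for full effect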
# BLA inhibitor ct = inhibits beta-lactamase activity, counter-screen to TLR4-MyD88 binding inhibitors | AID 1237 | shares compounds with TLR4 MyD88 comp | actives 63% (n = 350) | HeLa BLA reporter, CCF4 FRET ratio | inhibition, % at 8.4 µM;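 active = mean inhibition over three repeats above about 26% taken from the earlier screen, limit read from the data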;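 note: HeLa cells stably expressing beta-lactamase reporter as counterscreen for TLR4-MyD88 inhibitors; 0% = DMSO and 100% = clavulanic acid full inhibition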
# * = called active by the depositor; . = no result shown. A selection: hits, their analogues and other compounds. The true share with any hit is near 2.4%.
SMILES,ABHD5 PLIN5 PPI,CRFR2-BP antag,HTR2A ag,NOD2-RIPK2 inh,TLR4 MyD88 comp,TLR9-MyD88 block,TLR4-MyD88 conf,BLA inhibitor ct
Cc1c(N2C(=O)/C(=C\C3CC=CCC3)SC2=S)c(=O)n(-c2ccccc2)n1C (stereo not drawn),-8,-4,-1,1,25*,3,9,-16
Cc1cc(C)cc(CC(=O)N2CCC2(C)C(=O)NS(=O)(=O)c2ccccc2Cl)c1 (stereo not drawn),-2,.,3,9,.,.,.,.
CCCCOC(=O)CSc1nnc(-c2cc(OC)c(OC)c(OC)c2)o1,-7,-10,1,-2,26*,-1,17,-8
CC1(C)CC(=O)C2=C(C1)c1c(ccc3ccccc13)NC2c1ccc(C(=O)O)cc1 (stereo not drawn),1,-7,-2,-5,.,3,.,.
COC(=O)c1ccc(-n2c(C)cc(C(=O)CCl)c2C)cc1,7,1,-3,3,25*,-2,20,-6
CC1(C(=O)N2Cc3ccccc3C2)CCN1C(=O)C1(c2ccc(Cl)cc2)CC1 (stereo not drawn),-2,.,1,-2,.,.,.,.
COCCn1c(-c2ccc(-c3ccc([N+](=O)[O-])cc3Br)o2)nc2c1c(=O)[nH]c(=O)n2CC(C)C,5,-67,-2,15,44*,-2,30*,59*
COc1ccc(C(=O)c2[nH]c(N)c(C(=O)NCCc3c[nH]c4ccccc34)c2-c2ccc(OC)c(OC)c2)cc1,-10,.,-2,-8,.,.,.,.
COc1ccc(CCNC(=O)COC(=O)C23CC4CC(CC(Br)(C4)C2)C3)cc1,0,-6,0,-10,0,-10,.,.
CCOC(=O)c1c2ccc(OCC(=O)N/N=C/c3ccc(C)cc3)cc2n2ccccc12,-2,-30,0,17,38*,8,48*,17
COC(=O)[C@]12CCCCC=C1N(CCc1ccc(OC)c(OC)c1)C(=O)[C@H](CC(=O)N1CCOCC1)C2,0,.,-2,-8,.,.,.,.
CC1CC(=O)c2c(cc3c(-c4c(O)cc(O)c5c(O)c6c(cc45)OC(C)CC6=O)c(O)cc(O)c3c2O)O1 (stereo not drawn),10,-3,-9,23*,42*,18,44*,65*
COc1cccc(-c2sc3ccccc3c2-c2ccc(OCCN3CCCC3)cc2)c1,17,-17,-14,13,.,1,.,.
Cc1ccc(S(=O)(=O)Nc2cc(C(F)(F)F)ccc2N2CCOCC2)cc1C,5,-63,3,-7,70*,6,-1,1
Cc1cccc(NC(=O)NNS(=O)(=O)c2ccc(F)cc2)c1,4,5,2,-11,9,-6,.,.
COc1ccccc1/C=C1\C(=O)Nc2ccccc21,19,-3,1,3,.,5,.,.
CC1(C(=O)Nc2ccccc2)CCN1C(=O)C1(c2ccccc2)CC1 (stereo not drawn),-8,.,-1,-12,.,.,.,.
CNC(=O)C1Cc2c(-c3ccc(Cl)cc3)ccnc2O1 (stereo not drawn),-1,.,5,-5,.,.,.,.
CC1(C(=O)Nc2cccc(C#N)c2)CCN1C(=O)Cc1ccc(-c2ccccc2)cc1 (stereo not drawn),8,.,4,8,.,.,.,.
CCOc1ccc(C2C=C(c3ccccc3)Nc3ncnn32)cc1 (stereo not drawn),.,.,.,.,27*,.,24,41*
CC(C)NC(=O)N1Cc2cc(C(=O)NC3CCC3)nc(-c3cccc(-c4cncnc4)c3)c2[C@H]1CCO,-4,.,1,4,.,.,.,.
COc1ccc(S(=O)(=O)N2CCCC(C(=O)NCc3ccccn3)C2)cc1Cl (stereo not drawn),-4,8,-1,-1,26*,-2,5,4
CCOc1ccc(C(C)(C)C)cc1S(=O)(=O)N1CCOCC1,0,-8,3,-8,27*,-2,0,-2
